# Bioassay records as filed in PubChem.
# Rows were chosen to be rich in hits. Some 7.9% of all compounds tested hit in one or more screens of this group.
# MCF10A rerep: inducers of DNA re-replication in MCF 10A breast cells; MCF 10A DNA re-replication, Hoechst nuclear intensity, 48 h; Potency, µM (titrated, usually from 46.1 µM), for the others: at the highest dose activity, positive = re-replication, actives largely listed as activators; 350,000 compounds, 2.9% hits; note: % of control where 0% means no effect; nearly all actives have a fitted effect of over 50% in size
# HT1080-NT tox: kills 2HG-producing HT-1080-NT fibrosarcoma cells; HT-1080-NT fibrosarcoma viability, CellTiter-Glo ATP luminescence, 48 h; Potency, µM (top dose mostly 46.1 µM), inactives show at the highest dose activity, negative = less viability, actives largely listed as cytotoxic; 360,000 compounds, 1.6% hits;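 note: NT is the 2HG producing partner of a matched IDH1 knockdown line; 0% = DMSO-treated cells and -100% = media-only wells without cells; nearly all actives have a fitted effect of over 55% in size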
#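 A 48-hour cytotoxicity screen used HT-1080-NT cells plated 2 hours before compound delivery. ATP-based CellTiter-Glo luminescence measured viability, normalized to DMSO and no-cell controls.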
# SW480 rerep: DNA re-replication induction in SW480 cells; SW480 DNA re-replication, Hoechst DNA content imaging, 48 h; Potency, µM (doses to about 46.1 µM), for inactives: top-dose re-replication activation, actives largely listed as activators; 340,000 compounds, 1.8% hits; note: % of control where 0% means no effect; nearly all actives have a fitted effect of over 55% in size
#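 Per well, 250 cells were exposed to pinned compound for 48 hr. Nuclear DNA was visualised with Hoechst (40 min, 37 C) and total object intensity recorded by fluorescence scanning.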
# HT1080 IDH1KD tx: toxicity to HT-1080 IDH1 knockdown cells (counter line); AID 686971; Potency, µM (doses to about 46.1 µM), inactives show at the top dose activity, negative = toxicity, usual class: cytotoxic; HT-1080 IDH1 knockdown viability, ATP luminescence, 48 h; 360,000 compounds, 2% hits;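 note: 0% = DMSO wells and -100% = cell-free medium wells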
#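 After a 2 h attachment period, IDH1KD HT-1080 cells took pin-transferred compound for 48 h at 37 °C; ATP-based luminescence after 10 min room-temperature reagent incubation reported viability.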
# KB-V1 MDR tox: KB-V1 MDR subline cytotoxicity; KB-V1 MDR cells viability, CellTiter-Glo, 72 h; Potency, µM (top dose mostly 46.1 µM), hits mostly cytotoxic; 400,000 compounds, 3.4% hits; AID 1347076; note: % is set by controls: 0 for no effect and ±100 for the full control effect; nearly all actives have a fitted effect of over 60% in size
#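 Drug-selected KB-V1 cells, grown in DMEM lacking phenol red with 10% FBS, receive compound titrations; after three days at 37 degrees C, surviving cell ATP is quantified by CellTiter-Glo luminescence and responses normalized and curve-fitted.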
# KB-3-1 tox: kills parental KB-3-1 adenocarcinoma cells; Potency, µM (top dose mostly 46.1 µM), actives largely listed as cytotoxic; 400,000 compounds, 1.4% hits; KB-3-1 viability, CellTiter-Glo ATP luminescence, 72 h; note: % is set by controls: 0 for no effect and ±100 for the full control effect; nearly all actives have a fitted effect of over 60% in size
#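 Multi-concentration cytotoxicity screen in KB-3-1 cells grown in DMEM lacking phenol red with 10% FBS. After 72 h at 37 °C with compound, ATP-dependent luminescence was recorded.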
# The depositor's hits bear a star; i = inactive; u = inconclusive; x = not tested or not shown; ! = not confirmed by another sample; [ ] = remark or other dose. Calls come from the whole dose curve; as a rule, active = well fitted curve in the direction sought with a large enough effect; inconclusive = small, poorly fitted or top-dose-only effect, or another doubt; inactive = no such curve, though single readings can be large; an effect the other way counts as inactive or inconclusive. Potency is the fitted concentration of half-maximal effect.
SMILES,MCF10A rerep,HT1080-NT tox,SW480 rerep,HT1080 IDH1KD tx,KB-V1 MDR tox,KB-3-1 tox
COc1ccc(-c2ccc3c(c2)CN(c2cccc(Cl)c2)Cc2cnnn2-3)cc1,x,10%,x,-16%,i,i
COC(=O)[C@@H]1[C@@H](C(=O)OC)C2(c3ccccc3-c3ccccc32)N(c2ccc(Cl)cc2)N1C#N,7.1µM*,4.6µM*,9.2µM*,5.8µM*,u,u
Cc1cc2c(C(C)C)c(O)c(O)c(C=O)c2c(O)c1-c1c(C)cc2c(C(C)C)c(O)c(O)c(C=O)c2c1O,u,x,13µM*!,x,u,1.5µM*
COc1cccc(NP(=O)(Oc2ccccc2Cl)Oc2ccccc2Cl)c1,u,21µM*,4%,u,u,i
COc1ccc(-c2nc(CN3C(=O)CN=C(c4ccccc4)c4ccccc43)c(C)o2)cc1,x,x,x,x,u,15µM*
CCn1c(O)c(/C=N/NC(=O)c2ccccc2)c(=O)n(CC)c1=S,u,0%,18µM*,-8%,i,u
C=C1CC[C@@]2(O)[C@H]3Cc4ccc(O)c5c4[C@@]2(CCN3CC2CC2)[C@H]1O5,-16%,-16%,-1%,9%,i,i
Cc1cc(NC(=O)COC(=O)c2c(C)nn(Cc3ccccc3Cl)c2C)no1,u,-29%,u,-20%,i,i
COC(=O)C1=C(c2ccc(OCc3ccccc3)cc2)C[C@@H]2CC[C@H]1N2C(=O)NCc1ccccc1OC,x,-14%,x,-25%,u,21µM*
CCC(=O)O[C@@](Cc1ccccc1)(c1ccccc1)[C@@H](C)CN(C)C,-3%[20.6 µM],x,1%[20.6 µM],x,x,x
O=C(CN1CCOCC1)c1ccc2ccccc2c1,x,x,x,x,i,u
COc1ccc(NC(=O)CN(C)S(=O)(=O)c2ccc3[nH]c(=O)oc3c2)cc1,4%,-5%,u,-3%,i,i
C=C(C)[C@@H]1CC[C@]2(C(=O)O)CC[C@]3(C)C(CCC4[C@@]5(C)CC[C@H](O)C(C)(C)C5CC[C@]43C)C12 (some centres undefined),u,u,u,u,i,u
O=C1CC2OCC=C3CN4CC[C@]56c7ccccc7N1C5C2[C@H]3C[C@H]46 (some centres undefined),x,x,-3%,x,x,x
Ic1ccccc1CN[C@@H]1C2CCN(CC2)[C@@H]1C(c1ccccc1)c1ccccc1,u,18µM*,-2%,21µM*,16µM*,u
Cc1cc2c(C(F)(F)F)cc(=O)oc2c2c1NCCC2,1%,-3%,u,26%,i,i
CCOC(=O)C1(c2ccccc2)CCN(CC(=O)Nc2cccc3ccccc23)CC1,u,2%,21µM*,-2%,3.7µM*,i
C[N+]12CCC(CC1)C(OC(=O)C(O)(c1ccccc1)c1ccccc1)C2 (centres undefined),8%,u,0%,12%,i,i
O=C(c1ccc(Cl)cc1)C1CCCN(Cc2ccc3c(c2)OCCO3)C1 (centres undefined),u,-2%,-15%,-13%,i,i
COc1cc2cc(c1Cl)N(C)C(=O)CC(OC(=O)C(C)N(C)C(C)=O)C1(C)OC1C(C)C1CC(O)(NC(=O)O1)C(OC)C=CC=C(C)C2 (centres undefined),u,0.0041µM*,u,u,0.46µM*,u
O=C1CN=C(c2cc([N+](=O)[O-])ccc2Cl)c2cc([N+](=O)[O-])ccc2N1,u,0%,1.6µM*,-17%,i,i
Clc1ccccc1CNCCc1c[nH]c2ccccc12,x,5%,x,4%,i,i
COC(=O)[C@]12OC[C@]34C([C@@H](O)[C@@H]1O)[C@]1(C)CC(=O)C(O)=C(C)[C@@H]1C[C@H]3OC(=O)[C@H](O)[C@@H]24 (some centres undefined),15µM*,u,-64%,u,i,u
CC1CN(C)C(C)(C)CC1(O)c1ccccc1 (centres undefined),16µM*,3%,u,16%,i,i
O=C(CS(=O)C(c1ccccc1)c1ccccc1)NO (centres undefined),0%,x,2%,x,x,x
SMILES,MCF10A rerep,HT1080-NT tox,SW480 rerep,HT1080 IDH1KD tx,KB-V1 MDR tox,KB-3-1 tox
Cc1nn(Cc2ccccc2Cl)c(Cl)c1C(=O)OCC(=O)NC(=O)NC1CCCCC1,u,-5%,-11%,-4%,16µM*,i
Cc1cc(OCCCC(=O)NCc2cccs2)ccc1Cl,3%,10%,u,-5%,i,i
CN(C)/C=c1\sc2c(C#N)cc(C(=O)c3ccc(Br)cc3)n2c1=O,u,4%,0%,4%,i,i
COC(=O)C1=C(c2ccc(-c3ccccc3)c(F)c2)C[C@@H]2CC[C@H]1N2C(=O)NCCOc1ccccc1Cl,1%,-25%,u,-17%,21µM*,u
COc1ccccc1N1CCN(Cc2c[nH]c3ccccc23)CC1,22%,u,24%,u,u,i
CCOC(=O)c1ccccc1C(=O)OCC,12%,x,-54%,x,i,i
Cc1nn(Cc2ccccc2Cl)c(C)c1C(=O)Nc1nnc(C2CC2)s1,37%,u,u,2.5µM*,i,i
O=P(Nc1cccnc1)(Oc1ccccc1)Oc1ccccc1,-1%,-5%,-3%,0%,i,i
N#Cc1cc2c(nc1SCC(=O)Nc1ccc(F)c(Cl)c1)C1CCN2CC1,x,x,x,x,15µM*,i
CC1CC2(C)C(CCC3C2CCC2(C)C(OP(=O)(N4CC4)N4CC4)CCC32)CC1=O (centres undefined),13µM*,24%,-3%,4%,i,i
CCCCn1c(=O)c(C(=O)Nc2ccccn2)c(O)c2ccccc21,6%,0%,-43%,5%,i,10µM*
O=[N+]([O-])c1oc2ccc3ccccc3c2c1CCO,5.2µM*,u,u,u,5.8µM*,u
c1ccc2c(CNC3CCCCCC3)c[nH]c2c1,-2%,u,1%,20µM*,u,u
Nc1c(C(=O)NCCc2ccccc2)c2nc3ccccc3nc2n1CCN1CCOCC1,1%,18µM*,8%,u,23µM*,i
CCCCCn1c(=O)c(C(=O)Nc2ccccc2)c(O)c2ccccc21,12%,7%,1%,6%,i,i
COc1cc2occc2c2oc(=O)ccc12,0%,9%,u,5%,i,i
